From PubChem BioAssay (EPA / NIEHS) come the findings set out here.

Values joined by “and” are separate entries in the source; they are usually repeats but may differ in a detail not shown here. Identical values can stand only once. Records with an inconclusive call do not appear. More than one record can exist for a structure, and the calls need not agree. Active and inactive are the calls of the source. Rule for the calls, unless noted: active = hit-call score of the fitted dose curve at least 0.9, where 1 is the maximum; inactive = score below 0.9.

For test [1], the target named is Retinoic acid receptor RXR-alpha (Homo sapiens) (UniProt P19793). Kind of test: ATG_RXRa_TRANS: Attagene TRANS-FACTORIAL HepG2 Assay for human Retinoid X Receptor alpha (RXRa) (AID 2283012; active = hit-call score of the fitted dose curve at least 0.9, where 1 is the maximum). A digest of the protocol:
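TRANS format reporting activity of exogenous RXRa-Gal4 chimera in transiently transfected HepG2, 24 h exposure. Reporter transcripts quantified by RT-PCR with capillary electrophoresis, with gain of signal scored relative to DMSO.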

The target of test [2] is human Thyroid Receptor alpha (THRa1), THRA (gene 7067) (UniProt P10827). Kind of test: ATG_THRa1_TRANS: Attagene TRANS-FACTORIAL HepG2 Assay for human Thyroid Receptor alpha (THRa1) (AID 2283014; active = hit-call score of the fitted dose curve at least 0.9, where 1 is the maximum). In short, it runs like this: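 HepG2 cells transiently transfected with chimeric NR-Gal4 and GAL4-UAS reporter units, dosed 24 h. Reporter mRNA quantified by RT-PCR, fluorescent labeling, HpaI digestion and capillary electrophoresis; gain-of-signal fit versus DMSO.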

Read-out in test [3]: E-selectin (Homo sapiens) (UniProt P16581)
Kind of test: BSK_3C_Eselectin: BioMAP Diversity Plus: 3C Assay for Eselectin Biomarker Activity (AID 2283015).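 Note: cell surface E-selectin protein quantified by ELISA 24 h after dosing.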 As to conditions: primary human endothelial cells (HUVEC); actives raise or lower the signal. A digest of the protocol:
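Primary human umbilical vein endothelial cells (3C system), read 24 h after compound addition; E-selectin measured by ELISA. Bidirectional curve fitting against DMSO baseline; cytotoxicity by parallel SRB total-protein staining.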

Read-out in test [4]: Interleukin-1 alpha (IL1a), IL1A (gene 3552)
The experiment in a line: BSK_BE3C_IL1a: BioMAP Diversity Plus: BE3C Assay for Interleukin-1 alpha (IL1a) Biomarker Activity (AID 2283016). The settings on record: primary human bronchial epithelial cells; actives raise or lower the signal. A digest of the protocol: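 IL-1a measured by ELISA after 24 h treatment of human primary bronchial epithelial cells, with gain or loss of signal fitted versus DMSO. Parallel cultures stained with SRB gauge overt cytotoxicity.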

Read-out in test [5]: Monocyte Chemoattractant Protein-1 (MCP1), CCL2 (gene 6347)
Kind of test: BSK_3C_MCP1: BioMAP Diversity Plus: 3C Assay for Monocyte Chemoattractant Protein-1 (MCP1) Biomarker Activity (AID 2283017). The settings on record: primary human endothelial cells (HUVEC); actives raise or lower the signal. In short, it runs like this: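 Human umbilical vein endothelial cells (3C system) exposed to chemicals for 24 h; MCP-1 quantified by ELISA against the DMSO baseline with bidirectional fitting, and parallel SRB staining used to assess cytotoxicity.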

Read-out in test [6]: Monocyte Chemoattractant Protein-1 (MCP1), CCL2 (gene 6347)
The experiment in a line: BSK_4H_MCP1: BioMAP Diversity Plus: 4H Assay for Monocyte Chemoattractant Protein-1 (MCP1) Biomarker Activity (AID 2283018). The settings on record: primary human endothelial cells (HUVEC); actives raise or lower the signal. In short, it runs like this: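 ELISA of MCP-1 (CCL2) 24 h after chemical dosing of HUVEC in the BioMAP 4H system. Gain or loss versus DMSO fitted; parallel SRB staining (560 nm) tracked overt cytotoxicity.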

Read-out in test [7]: Human Leukocyte Antigen - DR isotype (HLADR), HLA-DRA (gene 3122)
The experiment in a line: BSK_3C_HLADR: BioMAP Diversity Plus: 3C Assay for Human Leukocyte Antigen - DR isotype (HLADR) Biomarker Activity (AID 2283019). As to conditions: primary human endothelial cells (HUVEC); actives raise or lower the signal. In short, it runs like this: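 HUVEC monoculture, HLA-DR measured by ELISA 24 h after chemical dosing. Fitted bidirectionally against DMSO baseline; parallel SRB staining assessed cytotoxicity, with 3C proliferation read by SRB at 48 h.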

Read-out in test [8]: Interleukin-8 (IL8), CXCL8 (gene 3576)
Kind of test: BSK_3C_IL8: BioMAP Diversity Plus: 3C Assay for Interleukin-8 (IL8) Biomarker Activity (AID 2283020). As to conditions: primary human endothelial cells (HUVEC); actives raise or lower the signal. A digest of the protocol: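 IL-8 was measured by ELISA in HUVEC cultures 24 h after chemical dosing, with gain or loss of signal fitted relative to DMSO. Parallel SRB total-protein staining tracked overt cytotoxicity.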

Read-out in test [9]: Monokine induced gamma interferon (MIG), CXCL9 (gene 4283)
The experiment in a line: BSK_3C_MIG: BioMAP Diversity Plus: 3C Assay for Monokine induced gamma interferon (MIG) Biomarker Activity (AID 2283021). As to conditions: primary human endothelial cells (HUVEC); actives raise or lower the signal. A digest of the protocol: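 ELISA measurement of MIG in human umbilical vein endothelial cells 24 h after treatment. Cytotoxicity tracked by SRB staining in parallel cultures; gain or loss of signal fitted relative to DMSO.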

The target in test [10] is human Vitamin D Receptor (VDR), VDR (gene 7421) (UniProt P11473). The experiment in a line: ATG_VDR_TRANS: Attagene TRANS-FACTORIAL HepG2 Assay for human Vitamin D Receptor (VDR) (AID 2283022; active = hit-call score of the fitted dose curve at least 0.9, where 1 is the maximum). In short, it runs like this:
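HepG2 cells were transiently transfected with GAL4-UAS reporter units and a chimeric VDR-Gal4 construct, then dosed for 24 hours. Reporter mRNA was quantified by RT-PCR, fluorescent labeling, HpaI digestion and capillary electrophoresis; gain of signal analysed vs DMSO.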

A short description of test [11]: BSK_3C_SRB: Viability Assessment in the BioMAP Diversity Plus: 3C Assay (AID 2283023).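 Note: fitted both ways against DMSO so a hit may be signal rise or drop.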 The settings on record: primary human endothelial cells (HUVEC). In short, it runs like this:
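Human umbilical vein endothelial cells in the 3C system, treated 24 h. Total protein measured by 0.1% sulforhodamine B staining after 10% TCA fixation, read at 560 nm; bidirectional fit versus DMSO.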

Read-out in test [12]: Matrix Metallopeptidase 1 (MMP1), MMP1 (gene 4312)
Kind of test: BSK_BE3C_MMP1: BioMAP Diversity Plus: BE3C Assay for Matrix Metallopeptidase 1 (MMP1) Biomarker Activity (AID 2283024). The settings on record: primary human bronchial epithelial cells; actives raise or lower the signal. In short, it runs like this: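 ELISA measurement of MMP-1 after 24 h compound exposure of primary human bronchial epithelial cells. Changes in either direction fitted relative to DMSO; parallel SRB staining checked overt cytotoxicity.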

Read-out in test [13]: Pselectin, SELP (gene 6403)
The experiment in a line: BSK_4H_Pselectin: BioMAP Diversity Plus: 4H Assay for Pselectin Biomarker Activity (AID 2283026). As to conditions: primary human endothelial cells (HUVEC); actives raise or lower the signal. In short, it runs like this:
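ELISA of surface P-selectin on HUVEC, 24 h after dosing, with parallel SRB staining (0.1% after 10% TCA fixation, 560 nm) for overt cytotoxicity. Activity fitted in both directions relative to DMSO.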

The nature of test [14]: BSK_4H_SRB: Viability Assessment in the BioMAP Diversity Plus: 4H Assay (AID 2283027).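 For AC50: curves fitted both ways versus DMSO so AC50 may be loss or gain.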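 Note: cells exposed to compound for 24 h before staining.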 As to conditions: primary human endothelial cells (HUVEC). A digest of the protocol: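 HUVEC, 24 h post-dose; 10% TCA fix, 0.1% SRB stain, A560 nm. Total protein = overt cytotoxicity, parallel to biomarker read. Bidirectional fit vs DMSO baseline.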
Read-out in test [15]: Thrombomodulin, THBD (gene 7056)
The experiment in a line: BSK_3C_Thrombomodulin: BioMAP Diversity Plus: 3C Assay for Thrombomodulin Biomarker Activity (AID 2283029). As to conditions: primary human endothelial cells (HUVEC); actives raise or lower the signal. In short, it runs like this: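 ELISA measurement of thrombomodulin on HUVEC surface 24 h after chemical dosing; activity fitted in both directions relative to DMSO vehicle.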

Read-out in test [16]: Urokinase-type plasminogen activator receptor (uPAR), PLAUR (gene 5329)
The experiment in a line: BSK_4H_uPAR: BioMAP Diversity Plus: 4H Assay for Urokinase-type plasminogen activator receptor (uPAR) Biomarker Activity (AID 2283030). The settings on record: primary human endothelial cells (HUVEC); actives raise or lower the signal. In short, it runs like this:
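Human umbilical vein endothelial cells in the 4H system, 24 h after chemical dosing. Cell-surface uPAR measured by ELISA, fitted in both directions versus DMSO; cytotoxicity checked by SRB total protein in parallel cultures.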

The target in test [17] is human Retinoid X Receptor beta (RXRb), RXRB (gene 6257) (UniProt P28702). Kind of test: ATG_RXRb_TRANS: Attagene TRANS-FACTORIAL HepG2 Assay for human Retinoid X Receptor beta (RXRb) (AID 2283013; active = hit-call score of the fitted dose curve at least 0.9, where 1 is the maximum). In short, it runs like this:
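Readout is reporter transcript induction after 24 h dosing. It is measured by RT-PCR of total RNA followed by fluorescent capillary electrophoresis. HepG2 liver cells carry transfected multiple reporter units driven by an exogenous RXRb-Gal4 fusion; activity is relative to DMSO.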

Test [18] is described as follows: BSK_BE3C_SRB: Viability Assessment in the BioMAP Diversity Plus: BE3C Assay (AID 2283028). As to conditions: primary human bronchial epithelial cells. In short, it runs like this: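 Human bronchial epithelial primary cells in confluent culture, 24 h after chemical dosing; total protein by 0.1% SRB staining after 10% TCA fixation, read at 560 nm. Bidirectional fitting versus DMSO baseline.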

E-selectin (Homo sapiens), sequence (P16581 whole entry, looked up): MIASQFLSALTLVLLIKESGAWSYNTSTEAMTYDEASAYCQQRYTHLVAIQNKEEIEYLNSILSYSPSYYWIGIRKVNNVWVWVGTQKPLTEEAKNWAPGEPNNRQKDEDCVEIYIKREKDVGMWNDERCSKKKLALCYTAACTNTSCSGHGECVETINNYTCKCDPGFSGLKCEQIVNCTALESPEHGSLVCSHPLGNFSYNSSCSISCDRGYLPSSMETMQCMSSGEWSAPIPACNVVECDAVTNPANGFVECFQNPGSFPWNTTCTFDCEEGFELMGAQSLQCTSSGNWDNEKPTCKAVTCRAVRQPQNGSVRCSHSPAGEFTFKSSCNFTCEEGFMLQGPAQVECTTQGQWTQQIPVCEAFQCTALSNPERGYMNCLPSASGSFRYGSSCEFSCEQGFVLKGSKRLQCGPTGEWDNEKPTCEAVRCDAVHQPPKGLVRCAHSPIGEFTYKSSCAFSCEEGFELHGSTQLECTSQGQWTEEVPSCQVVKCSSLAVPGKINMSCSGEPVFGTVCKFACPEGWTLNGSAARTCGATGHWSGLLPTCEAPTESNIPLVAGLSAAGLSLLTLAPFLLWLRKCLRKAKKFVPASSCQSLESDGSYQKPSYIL
human Vitamin D Receptor (VDR), VDR (gene 7421), sequence (P11473 whole entry, looked up, the tested form may be a part): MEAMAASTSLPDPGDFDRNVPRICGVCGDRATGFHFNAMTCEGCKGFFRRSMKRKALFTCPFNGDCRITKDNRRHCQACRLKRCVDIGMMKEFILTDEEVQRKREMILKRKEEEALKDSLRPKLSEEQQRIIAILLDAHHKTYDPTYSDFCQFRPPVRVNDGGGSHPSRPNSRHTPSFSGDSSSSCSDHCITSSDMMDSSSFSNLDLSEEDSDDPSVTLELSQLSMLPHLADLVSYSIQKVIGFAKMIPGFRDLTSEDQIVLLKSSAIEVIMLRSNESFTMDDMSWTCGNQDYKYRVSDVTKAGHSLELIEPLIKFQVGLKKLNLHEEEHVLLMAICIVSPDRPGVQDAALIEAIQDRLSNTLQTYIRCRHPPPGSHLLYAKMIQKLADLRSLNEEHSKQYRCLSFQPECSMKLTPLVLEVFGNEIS
Retinoic acid receptor RXR-alpha (Homo sapiens), sequence (P19793 whole entry, looked up, the tested form may be a part): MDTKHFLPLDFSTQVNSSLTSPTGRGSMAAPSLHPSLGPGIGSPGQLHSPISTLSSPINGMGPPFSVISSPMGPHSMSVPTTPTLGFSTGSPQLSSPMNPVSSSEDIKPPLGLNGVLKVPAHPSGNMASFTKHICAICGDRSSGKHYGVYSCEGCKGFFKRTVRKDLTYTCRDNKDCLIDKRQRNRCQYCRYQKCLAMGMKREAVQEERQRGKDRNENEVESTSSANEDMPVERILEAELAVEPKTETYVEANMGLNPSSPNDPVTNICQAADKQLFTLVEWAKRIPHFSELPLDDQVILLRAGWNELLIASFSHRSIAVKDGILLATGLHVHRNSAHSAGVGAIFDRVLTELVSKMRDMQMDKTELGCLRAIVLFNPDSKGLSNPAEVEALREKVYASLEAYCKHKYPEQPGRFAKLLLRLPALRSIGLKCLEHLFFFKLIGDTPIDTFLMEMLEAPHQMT
human Thyroid Receptor alpha (THRa1), THRA (gene 7067), sequence (P10827 whole entry, looked up, the tested form may be a part): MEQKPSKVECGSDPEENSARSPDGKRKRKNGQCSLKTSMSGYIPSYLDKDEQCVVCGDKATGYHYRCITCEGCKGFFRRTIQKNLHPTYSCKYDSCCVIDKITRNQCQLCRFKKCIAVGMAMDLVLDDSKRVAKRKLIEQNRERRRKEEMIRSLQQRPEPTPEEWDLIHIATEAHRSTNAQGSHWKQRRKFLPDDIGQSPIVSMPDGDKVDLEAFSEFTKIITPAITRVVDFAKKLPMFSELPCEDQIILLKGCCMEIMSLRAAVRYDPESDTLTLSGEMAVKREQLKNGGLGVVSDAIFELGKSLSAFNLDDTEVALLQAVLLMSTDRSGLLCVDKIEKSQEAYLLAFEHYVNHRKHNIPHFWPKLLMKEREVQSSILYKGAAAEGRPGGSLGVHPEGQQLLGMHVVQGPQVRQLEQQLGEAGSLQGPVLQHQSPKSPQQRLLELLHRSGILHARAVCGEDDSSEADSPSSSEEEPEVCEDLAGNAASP
human Retinoid X Receptor beta (RXRb), RXRB (gene 6257), sequence (P28702 whole entry, looked up, the tested form may be a part): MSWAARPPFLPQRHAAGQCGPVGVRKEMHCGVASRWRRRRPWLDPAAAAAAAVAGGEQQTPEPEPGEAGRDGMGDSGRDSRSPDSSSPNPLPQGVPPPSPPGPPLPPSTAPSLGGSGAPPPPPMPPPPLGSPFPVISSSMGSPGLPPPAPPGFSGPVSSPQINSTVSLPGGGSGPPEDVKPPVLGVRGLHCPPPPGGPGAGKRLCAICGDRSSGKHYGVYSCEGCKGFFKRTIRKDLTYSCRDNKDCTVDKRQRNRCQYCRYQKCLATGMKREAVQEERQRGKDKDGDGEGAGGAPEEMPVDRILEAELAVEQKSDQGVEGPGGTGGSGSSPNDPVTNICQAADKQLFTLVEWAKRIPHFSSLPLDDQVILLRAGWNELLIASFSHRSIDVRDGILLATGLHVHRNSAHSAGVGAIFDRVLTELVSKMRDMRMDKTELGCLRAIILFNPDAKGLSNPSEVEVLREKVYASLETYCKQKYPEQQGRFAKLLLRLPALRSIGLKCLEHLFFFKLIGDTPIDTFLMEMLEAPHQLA

In general, AC50 refers to the concentration at which the activity in the assay is half-maximal. Regarding `CCN(CCO)S(=O)(=O)C(F)(F)C(F)(F)C(F)(F)C(F)(F)C(F)(F)C(F)(F)C(F)(F)C(F)(F)F`, the result in [1], in test [2], in [3], in test [6], in test [8] and in [9] was inactive. For the same molecule, the result in [10], in test [12], in test [13] and in test [16] was inactive. The AC50 in test [4] was 45.7 µM (active) and 19.5 µM (active); in [5] it was 23.1 µM (active) and 9.73 µM (active); in test [7], 42.6 µM (active) and 20.2 µM (active); in test [8], 13.7 µM (active); in test [11], 27.6 µM (active) and 17.8 µM (active); in [12], 4.15 µM (active). Further, the AC50 in test [13] was 19.1 µM (active); in [14], 45.8 µM (active) and 40.1 µM (active); in test [15], 12.6 µM (active) and 21.8 µM (active).
For `CCCCCCCCCCCC(=O)Cl`, the result in [1] and in test [10] was inactive. For the same molecule, in [17], the AC50 is 38.5 µM (active).
For `CCOCOCC`, the call in test [1], in [2] and in test [10] was inactive.
On to `OCC(O)CC(F)(F)C(F)(F)C(F)(F)C(F)(F)F` (stereo not drawn), for which the molecule was classed as inactive in test [1], in test [3], in [4], in test [5], in test [6] and in test [7]. In addition, the outcome in test [8], in test [9], in test [10], in test [11], in test [12] and in test [13] was inactive. Also, the result in [14], in test [18], in test [15] and in test [16] was inactive.
With `OCC(F)(F)C(F)(F)C(F)(F)C(F)(F)C(F)(F)C(F)(F)C(F)(F)C(F)(F)CO`, the outcome in test [3], in test [4], in [5], in [6], in [7] and in test [8] was inactive. The result in test [9], in test [10], in test [11], in test [12], in test [13] and in test [14] was inactive. In addition, the outcome in [15] and in test [16] was inactive. Also, the half-maximal activity concentration (AC50) is 30 µM (active) in test [4]; 30 µM (active) in test [7]; 24.6 µM (active) in test [11]; 8.5 µM (active) in [12]; 9.58 µM (active) in test [13]; 36.5 µM (active) in test [14].
Turning to `CC1=CCC2C(=O)OC(=O)C2C1` (stereo not drawn), the call in test [10] was inactive.
Consider `OC(O)C(F)(F)C(F)(F)F`, for which the call in test [1], in [3], in [4], in [5], in test [6] and in test [7] was inactive. In addition, the result in test [8], in test [9], in test [10], in [11], in test [12] and in test [13] was inactive. The outcome in test [14], in test [18], in test [15] and in test [16] was inactive.
